Pf apPOL block = Pf-apPOL inhibitors, biochemical, fluorescence; actives 0.25% (n = 210,000); inhibition, % at 10 µM; Recombinant Pf-apPOL, molecular beacon fluorescence, 1.5 h; Plasmodium falciparum apicoplast DNA polymerase (apPOL)
mHTT CaM bind = mutant huntingtin-calmodulin interaction inhibitors – biochemical, AlphaScreen, primary screen; AlphaScreen His-mHTT/GST-CaM binding, luminescence; inhibition, % at 15 µM; actives 3.6% (n = 190,000); P42858
Large screens that a line does not name were inactive. Rows were chosen to be rich in hits. Some 3.6% of all compounds tested hit in one or more screens of this group. No stated cut-off is given here; in the data, active means inhibition above about 50%; inactive means the rest.

Cc1cc(N2Cc3ccccc3C2)ccc1C=O	mHTT CaM bind 82
CC(=O)Nc1cc(C(=O)NCc2ccccc2Br)c2ccc(C)nc2c1	mHTT CaM bind 55
Cc1nc(Nc2ccc(F)cn2)sc1C(=O)N1CCc2ccccc2C1	mHTT CaM bind 64.6
CC1=NN(c2ccc(Cl)c(Cl)c2)C(=O)/C1=C/c1ccccc1	none
CC(=O)c1cccc(NC(=O)c2cc3c(n2C)CCN(Cc2cccc(F)c2)C3)c1	mHTT CaM bind 60
O=C(c1ccc(Br)o1)N(Cc1ccccn1)Cc1ccco1	none
COc1cccc(C(=O)Nc2ccc3oc(-c4cccc(Br)c4)nc3c2)c1	none
O=C(Nc1ccc(Cl)c(Cl)c1)c1ccc(F)c(S(=O)(=O)NCc2ccc(F)cc2)c1	none
COc1cc(NC(=O)c2ccc([N+](=O)[O-])cc2Cl)c(OC)cc1NC(=O)c1ccccc1	none
Cc1ccn2c(NC(=O)CC(C)C)c(-c3ccccc3C)nc2c1	none
CCN(C)c1nc(-c2cccc(F)c2)c2c(N)n(-c3cc(F)ccc3F)nc2n1	mHTT CaM bind 53.9
O=C(Cn1c(=O)cnc2cccnc21)Nc1ccc(Cl)cc1C(F)(F)F	none
Cc1ccc(C2NC(=O)Nc3c2c(=O)n(C)c(=O)n3C)s1 (configuration not stated)	none
O=C(Nc1ccc(Cl)cc1)c1cc(S(=O)(=O)NCC2CCCO2)ccc1F (configuration not stated)	none
COc1cccc(-c2cn3ccn(-c4ccc5c(c4)CCC5)c(=O)c3n2)c1	none
CCCCC(C(=O)O)n1c(O)c(C=C2C=Nc3ccccc32)sc1=S (configuration not stated)	mHTT CaM bind 100
Fc1ccc(C2=NCCC(c3ccccc3)O2)cc1 (configuration not stated)	mHTT CaM bind 51
Cc1ccccc1NC(=O)C1CC(=O)N(CCc2c[nH]c3ccc(Cl)cc23)C1 (configuration not stated)	mHTT CaM bind 56
CCCC1C(c2ccccc2)NC(c2ccccc2)CC1(C)O (configuration not stated)	none
Cc1nnc(N2C(=O)C(O)=C(C(=O)c3ccco3)C2c2ccc(Br)cc2)s1 (configuration not stated)	none
N#Cc1c(C#N)c(N)n(N)c1N	mHTT CaM bind 100.3 (no result: Pf apPOL block)
CC(=O)N1CCC2(CC1)N=C(c1ccc(C)c(C)c1)CC(c1cc(Cl)ccc1O)N2 (configuration not stated)	mHTT CaM bind 63.3
CN(C)CCNC(=O)C1CCN(c2nc3ccc(-c4ccsc4)nc3s2)CC1	mHTT CaM bind 66
CC(C)(C)Nc1nc(Cl)nc(Nc2cccc([N+](=O)[O-])c2)n1	none
COc1ccc(C2CC(c3cc(F)ccc3O)=NN2)c(OC)c1 (configuration not stated)	mHTT CaM bind 56
Cc1cc(C)n(-c2nnc(C)c(=O)[nH]2)n1	mHTT CaM bind 90
Cn1nc(COc2ccc(F)cc2)c2c1CCN(C(=O)Nc1ccc(F)c(Cl)c1)C2	mHTT CaM bind 55
CCNC(=O)C1CC(c2ccccc2)CN(C(=O)c2ccccc2)C1 (configuration not stated)	none
O=C1NC(=O)c2cc(-c3ccccc3)ccc21	none
Cc1cc(N2C(=O)c3ccc(C(=O)O)cc3C2=O)no1	none
OC1(C#CC#CC2(O)CCCCC2)CCCCC1	mHTT CaM bind 82
Cc1nc2nc(SCC(=O)NCC3CCCO3)nn2c(C)c1Cc1c(F)cccc1Cl (configuration not stated)	mHTT CaM bind 70.0
Cc1ccc(C)c(-c2cc3c(N4CCC(C(=O)NCc5cccs5)CC4)nccn3n2)c1	none
O=C(CN1C(=O)C(c2ccccc2)=NC12CCCCCC2)Nc1cccc(F)c1	mHTT CaM bind 52.0
CCC(=O)Nc1ccc(NC(=O)COc2ccc(C)c(C)c2)cc1	none
O=C(NCCn1nc(-c2cccnc2)ccc1=O)c1cc(-c2ccco2)on1	none
Cn1nc(-c2nc(Cc3ccccc3)no2)c2c1CCN(C(=O)c1ccco1)C2	none
CC(C)(C)C1=CC(=O)c2c(ccc(C(C)(C)C)c2O)C1=O	mHTT CaM bind 58
COc1ccc(C=Nc2c(-c3ccco3)nc3ccccn23)cc1OC	none
COc1cc(OC)cc(C(=O)N2CCCC2COc2ccc(C(=O)N3CCCC3)cc2)c1 (configuration not stated)	none
Cn1c(C(=O)NCCN2CCCCC2)cc2c1CCN(Cc1cccc(F)c1)C2	none
Cc1ccc(-n2cc(C3CCN(C(=O)c4ccc(N(C)C)cc4)CC3)cn2)cc1	mHTT CaM bind 63
Cc1ccc(S(=O)(=O)N=Cc2cc(Br)ccc2O)cc1	none
Cc1ccc(-c2nn(-c3ccccc3)cc2/C=N/O)o1	none
COc1ccc(C(CC(=O)N2CCCCC2)c2c(OC)cc(OC)c3ccc(=O)oc23)cc1 (configuration not stated)	none
O=C(Cc1cccs1)NCCOc1ccc(-c2ccccn2)nn1	mHTT CaM bind 100
CCOc1ccc(Nc2cc(N3CCOCC3)c3noc4c3c2C(=O)c2ccccc2-4)cc1	none
Cc1cccc(Nc2nc(-c3ccccn3)cs2)c1	mHTT CaM bind 97
CCCCCNC(=O)c1sc2cc(F)ccc2c1Cl	none
CC1=NOC(=O)/C1=C/c1ccccc1OCc1ccccc1F	none
O=C1NN(c2ccc(Br)cc2)C(=O)/C1=C/c1cc([N+](=O)[O-])ccc1Cl	mHTT CaM bind 89
CCc1ccc(C2(O)CC(C(F)(F)F)=NN2C(=O)c2ccc([N+](=O)[O-])cc2)cc1 (configuration not stated)	mHTT CaM bind 81
S=C(NCc1ccc2[nH]c3c(c2c1)CCCC3)NC1CCCCC1	none
Cc1ccc(NC(=O)Cn2nc(N(C)C)c3ccccc3c2=O)cc1Cl	mHTT CaM bind 80
O=C(Nc1ccccc1C(=O)O)c1cccc(C(=O)Nc2ccccc2C(=O)O)c1	mHTT CaM bind 69.8
COc1cccc(C2CC(c3ccc(C)c(C)c3)=NC3(CCN(C(C)=O)CC3)N2)c1O (configuration not stated)	none
O=C1C=CC(=NS(=O)(=O)c2cccc(C(=O)O)c2)C=C1	Pf apPOL block 59, mHTT CaM bind 58
COCCCNC(=O)NCCC1CCN(S(=O)(=O)c2ccc(F)cc2)CC1	none
Cc1ccc(C(=O)N2CCCn3nc(-c4cccs4)cc3C2)s1	none
O=C(Nc1ccccc1C(=O)O)c1ccccc1	none
C=CCOc1ccc(/C=C2/SC(=Nc3ccccc3)NC2=O)cc1OC	none
Clc1cccc(C2C=C(c3ccc(I)cc3)Nc3ncnn32)c1 (configuration not stated)	none
CCCn1cnc2c1c(=O)n(CC(C)C)c(=O)n2-c1ccccc1Cl	none
O=C(Nc1ccc(-c2nc3ccccc3s2)cc1)c1ccc2c(c1)OCCO2	none
O=C(CN1C(=O)C(c2ccc(F)cc2)=NC12CCCCC2)Nc1ccc(F)cc1	none
N#Cc1c(NC(=O)CN2CCc3ccccc32)sc2c1CCC2	none (no result: mHTT CaM bind)
c1ccc(OCCC2CCNCC2)cc1	none
Cc1ccc(Cc2c(C)nc3c(C(=O)NCCC(C)C)c[nH]n3c2=O)cc1	none
O=C(NCc1ccc(Cl)cc1)c1nc2nc(-c3ccccc3)cc(C(F)(F)F)n2n1	none

Screening results deposited in PubChem by University of Kansas High Throughput Screening Laboratory.
